Experimental data reported in the supplement of paper PMC6555819.

How the values were obtained:
Assay in all cases: PBM binding z-score (relative to random genomic background probes); higher = stronger binding; sequences stand for … in GC…GCGATTGACAGCGTAGAATGAAGG
[1] = tested on: PPARg:RXRa DBDmut IVT, anti-RXR (DBD mutation: RXRa K156A/R161A, NR concentration 270 nM, RXRa partner concentration 90 nM)
How it was run: (§1)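 Scanned fluorescence from custom Agilent 4×180K protein-binding microarrays was regression-normalized. Binding z-scores use random background probes as reference. Ligand-free nuclear receptor dimers were incubated on the arrays for 1 h and detected with antibodies against each partner (one per run).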

[2] = tested on: PPARg:RXRa IVT, anti-PPARg (NR concentration 270 nM, RXRa partner concentration 90 nM)
How it was run: as §1

[3] = tested on: PPARg DBDmut:RXRa IVT, anti-PPARg (DBD mutation: PPARg1 K132A/R137A, NR concentration 270 nM, RXRa partner concentration 90 nM)
How it was run: as §1

[4] = tested on: PPARg DBDmut IVT, anti-PPARg (DBD mutation: PPARg1 K132A/R137A, NR concentration 270 nM)
How it was run: as §1

[5] = tested on: PPARg homodimer (NR concentration 180 nM)
How it was run: as §1

[6] = tested on: PXR:RXRa (NR concentration 270 nM, RXRa partner concentration 90 nM)
How it was run: as §1

[7] = tested on: PXR homodimer (NR concentration 270 nM)
How it was run: as §1

[8] = tested on: RARa:RXR (NR concentration 270 nM, RXRa partner concentration 90 nM)
How it was run: as §1

[9] = tested on: RARa homodimer (NR concentration 270 nM)
How it was run: as §1

[10] = tested on: RARb:RXRa (NR concentration 270 nM, RXRa partner concentration 90 nM)
How it was run: as §1

[11] = tested on: RARb homodimer (NR concentration 270 nM)
How it was run: as §1

[12] = tested on: RARg:RXRa (NR concentration 270 nM, RXRa partner concentration 90 nM)
How it was run: as §1

[13] = tested on: RARg homodimer (NR concentration 270 nM)
How it was run: as §1

[14] = tested on: RXRa DBDmut IVT, anti-RXR (DBD mutation: RXRa K156A/R161A, NR concentration 90 nM)
How it was run: as §1

[15] = tested on: RXRa homodimer (NR concentration 180 nM)
How it was run: as §1

[16] = tested on: THRa:RXRa (NR concentration 90 nM, RXRa partner concentration 90 nM)
How it was run: as §1

[17] = tested on: THRa homodimer (NR concentration 90 nM)
How it was run: as §1

[18] = tested on: VDR homodimer (NR concentration 270 nM)
How it was run: as §1

Row | Sequence | PBM binding z-score [1] | PBM binding z-score [2] | PBM binding z-score [3] | PBM binding z-score [4] | PBM binding z-score [5] | PBM binding z-score [6] | PBM binding z-score [7] | PBM binding z-score [8] | PBM binding z-score [9] | PBM binding z-score [10] | PBM binding z-score [11] | PBM binding z-score [12] | PBM binding z-score [13] | PBM binding z-score [14] | PBM binding z-score [15] | PBM binding z-score [16] | PBM binding z-score [17] | PBM binding z-score [18]
1 | ACTTACGGGTCAACGAGGGTATAGCACGCGTATA | 2.86 | 3.73 | 1.66 | 1.29 | 2.05 | 4.29 | 1.09 | 4.78 | 0.643 | 4.05 | 3.24 | 5.55 | 4.88 | 2.4 | 5.63 | 3.42 | -0.0304 | 2.67
2 | AGAACGAGGGGAATGAGTTGATAGCACGGGTGGC | 1.5 | 0.636 | 0.108 | 0.301 | 0.561 | -0.115 | 0.264 | 0.125 | 0.109 | 0.142 | 0.0648 | 0.0895 | 0.0667 | 0.224 | 0.437 | 0.0318 | -0.151 | 0.812
3 | CGAACTAGGTCAAGGACGGTGAATCTCCGCACGC | 7.98 | 7.86 | 0.422 | -0.145 | 0.732 | 1.03 | -0.242 | 1.5 | -0.265 | 3.76 | 2.96 | 3.53 | 4.38 | 0.975 | 2.64 | 2.88 | 1.24 | -0.409
4 | CATACTGGGCCAAAGGTCATTGATTCCAATGCTC | 4.86 | 6.31 | 1.88 | 1.07 | 3.77 | 5.52 | 1.72 | 6.32 | 1.82 | 4.71 | 4.79 | 5.89 | 5.04 | 1.73 | 6.78 | 3.47 | 1.03 | 2.42
5 | ACTCGGAGGACAAAGGTCAGAGATACGCCAGTGA | 0.715 | 3.35 | 0.221 | -0.524 | 4.07 | 4.02 | 0.592 | 5.15 | 1.44 | 4.56 | 4.52 | 6.21 | 5.31 | 1.01 | 5.52 | 3.61 | 0.755 | 1.56
6 | GCTAGCATGCCATTTGGGTCACTCAATGACGGGC | 0.671 | 1.3 | 0.0302 | -0.739 | -0.305 | 0.247 | -0.745 | 0.851 | -0.41 | 1 | 1.77 | 0.756 | 0.805 | -0.283 | 0.99 | 1.69 | 0.874 | 0.0275
7 | CGAACAAGGTCAGAACAGGACAGTGAAGGATGAT | 2.79 | 3.05 | 0.722 | 0.826 | 1.5 | 3.22 | 0.399 | 2.47 | 0.0836 | 4.31 | 3.28 | 4.38 | 4.86 | 2.29 | 3.5 | 4.28 | 1.11 | 1.14
8 | AATACAGGGTCAACGTAGGCCAGAGTACGCACAG | 3.16 | 4.2 | 1.64 | 1.2 | 2.78 | 5.23 | 0.288 | 5.45 | 1.71 | 4.6 | 3.8 | 6.08 | 5.84 | 3.18 | 6.81 | 4.35 | 1.24 | 3.28
9 | GCGACTGTGGCATCAGCAGGTTACCATAACTTAA | 0.287 | 0.27 | -0.703 | -1.08 | -0.566 | -0.281 | -0.227 | 0.0331 | -0.798 | 0.00959 | 0.205 | -0.1 | -0.291 | -0.209 | 0.187 | 0.277 | 0.0891 | -0.501
10 | CCTACTGGGCCAAAAGTCATTGATTCCAATGCTC | 4.9 | 4.42 | -0.0689 | -0.159 | 0.216 | -0.153 | -0.589 | 0.273 | 0.25 | 0.447 | 0.0261 | 0.13 | 0.053 | 0.0698 | 0.153 | -0.256 | -0.418 | -0.212
11 | GCGACTGGGGCAAAACAGGTTACCATAAGGTTGG | 3.9 | 3.17 | -0.443 | -0.478 | -0.0203 | 0.334 | -0.325 | 0.794 | -0.332 | 0.897 | 1.31 | 0.535 | 0.627 | -0.186 | 0.658 | 2.3 | 0.0603 | -0.526
12 | CCTACTGGGCCACGAAAGGTCATTCATTCAGTGA | 5.95 | 5.87 | 1.4 | 0.0477 | 3.21 | 5.7 | 2.12 | 5.5 | 1.45 | 4.15 | 4.77 | 4.77 | 4.33 | 0.665 | 5.17 | 3.8 | 0.995 | 2.83
13 | ACTACTTGGTCAGCTGAGGTCACACACAATTCGG | 2.16 | 2.81 | 0.583 | 1.36 | 4.02 | 5.72 | 1.85 | 4.92 | 0.831 | 3.59 | 4.44 | 4.3 | 4.38 | 1.76 | 4.45 | 5.04 | 5.43 | 3.73
14 | CCTATTGGGCCATCAGGTCATTGATATCAACGTT | 3.63 | 3.39 | 0.758 | 0.0799 | 1.42 | 1.84 | 0.775 | 2 | 0.136 | 2.25 | 2.49 | 2.26 | 1.88 | 0.643 | 1.39 | 3.3 | 2.98 | 1.87
